About 79,000 compounds went through this panel and 15% of them were active in at least one assay; those are over-represented in the sample as a whole. Values without a mark were called inactive. Activity calls are given as the source filed them. Cut-off read from the data, not from the text of the source: active = growth inhibition above about 70%; inactive = the rest.

Experimental findings from PubChem BioAssay (NCI) are described below.

The nature of the first assay: NCI Yeast Anticancer Drug Screen. Data for the bub3 strain (AID 167). To be noted: S. cerevisiae bub3 mutant strain, at 5.0 µM (retest, dose inferred, filed as 0.5), stronger effect = higher value. The method in brief:
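Steps: expose the mutant yeast strain to compound; grow alongside vehicle-treated cultures; measure growth; express inhibition against the vehicle cultures.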
For `CCOC(=O)c1cnc2cc3cccccc3n2c1=O`, the growth inhibition is -2%.
As for `C(=N\NC1=NCCN1)/c1ccc(-c2cn3cc(/C=N/NC4=NCCN4)ccc3n2)cc1`, the growth inhibition was 98% (active).
Take `CC(CN(C)C)C(/C=C/c1ccc(F)cc1)=N\Nc1ccccc1` (stereo unspecified): the growth inhibition is -1%.
For the molecule `O=C1C(Sc2ccc3ccccc3c2)=C(Sc2ccc3ccccc3c2)C(=O)c2ccccc21`, the growth inhibition was 71% (active).
Regarding `CC(O)c1cccnc1` (stereo unspecified), the growth inhibition is -6%.
As for `Cc1cccc2nc3nc(Cl)c(Cl)nc3n12`, the growth inhibition was 8%.
On the same count and under the same terms, as for `CSc1cc2c(cc1N)Cc1cc(F)ccc1-2`, the figure is -3%; as for `CC(C)C1=CC23CCC4C(C)(C(=O)O)CCCC4(C)C2CC1c1c(O)ccc(O)c13` (stereo unspecified), 31%; as for `C=CCNC(=S)N/N=C(\CCC)c1ccccn1`, 98% (active).
Take `C#CC(C)(C)OC(C)=O`: the growth inhibition was 1%.
Consider `Cc1cc(N2C(=O)CSC2=S)c([N+](=O)[O-])cc1C`, for which the growth inhibition is 42%.
Consider `Cc1[nH]c(=O)[nH]c(=O)c1CN(C)Cc1cc(Cl)cc(Cl)c1O`, for which the growth inhibition is -8%.
For the molecule `CCCCC(CC)C(O)C(=O)O` (stereo unspecified), the growth inhibition is 1%.
For the molecule `CCOCCOc1ccc(OCCOCC)cc1`, the growth inhibition was -8%.
In the case of `O=C(O)c1ccc(C(=O)c2ccccc2C(=O)O)cc1`, the growth inhibition is 0%.
On to `CCCCCCCCCCCCCCNC(=O)CCC(NC(=O)c1ccc(N(C)Cc2cnc3nc(N)nc(N)c3n2)cc1)C(=O)NCCCCCCCCCCCCCC` (stereo unspecified), for which the growth inhibition was 24%.
For `C=C1C(=O)C23OC2C1CCC(=O)C1(C)CC[C@H](OC(C)=O)C(C)(C)[C@H]1CC3O` (stereo partly specified), the growth inhibition was 92% (active).
Same read-out and setting: as for `CCCCCCCCCCC(NC(C)=O)(C(=O)OCC)C(=O)OCC`, the figure is 0%; as for `ClC(Cl)(Cl)/C=C/c1cnc2ccccc2n1`, -3%.
Still for that read-out and setting: as for `CCc1nc(N)nc(N)c1-c1ccc(N(C)Cc2ccccc2)c([N+](=O)[O-])c1`, the figure is 52%; as for `O=C(COC(=O)C(c1ccccc1)c1ccccc1)c1ccc(Br)cc1`, 10%; as for `OCCN1COc2cc3c(cc2C1)OCN(CCO)C3`, 1%.

Staying with this assay, now noted: S. cerevisiae bub3 mutant strain, at 50.0 µM (retest, dose inferred, filed as 5.0), stronger effect = higher value.
With `CNS(=O)(=O)c1ccccc1C=C(c1ccccc1)c1ccccc1`, the growth inhibition was 92% (active).
As to `CC(C)c1cc(C(C)C)c(Cl)c(Cl)c1O` (tested in a mixture with another compound), the growth inhibition was 77% (active).
As to `Nc1cccc2cccnc12`, the growth inhibition was -4%.
On to `C[n+]1c(/C=C/c2ccc(N3CCCC3)cc2)sc2ccccc21`, for which the growth inhibition was 98% (active).
`Nc1cn(C2OC(CC(c3ccccc3)(c3ccccc3)c3ccccc3)C(O)C2O)c(=O)[nH]c1=O` (stereo unspecified): the growth inhibition was 66%.
`c1ccc(Cn2nnc(-c3ccccc3)c2-c2ccccc2)cc1`: the growth inhibition was 96% (active).
On to `CCCCCC(CCCCC)OC(=O)CCN(CCCCC)CCCCC`, for which the growth inhibition is 87% (active).
With `C=CCC1(OC(C)=O)CC2C(=O)C(=O)C(C1)N2OC(=O)c1ccccc1` (stereo unspecified), the growth inhibition was 93% (active).
With `C=CS(=O)(=O)c1ccc([N+](=O)[O-])cc1`, the growth inhibition was 98% (active).
For `Cc1ccc(S(=O)(=O)Oc2ccc(C(C)(C)C)cc2Cl)cc1`, the growth inhibition is -1%.
Regarding `O=C(CCl)N1CCN(C(c2ccccc2)c2ccccc2)CC1`, the growth inhibition was 97% (active).
Turning to `Oc1ccc2ccccc2c1.[Cu+2]`, the growth inhibition is 8%.
For the molecule `NS(=O)(=O)c1ccc(NC(=O)Cc2nc3ccccc3s2)cc1`, the growth inhibition was 99% (active).
Same read-out and setting: as for `O=C(COc1ccc(Cl)cc1)OCCO`, the figure is 4%; as for `NC(=Nc1ccccc1)SCc1ccc([N+](=O)[O-])cc1`, 76% (active).
As to `N[C@@H]1CCCC[C@@H]1N.O=C([O-])CN(CP(=O)([O-])[O-])CP(=O)([O-])[O-].[Pt+2]`, the growth inhibition is 89% (active).
With `C/C=C(\C)CC/C=C/CO[Si](C)(C)C(C)(C)C`, the growth inhibition is -11%.
For `CCOC(=O)c1cnc2cc3cccccc3n2c1=O`, the growth inhibition was 67%.
On to `C(=N\NC1=NCCN1)/c1ccc(-c2cn3cc(/C=N/NC4=NCCN4)ccc3n2)cc1`, for which the growth inhibition is 99% (active).
Regarding `CC(CN(C)C)C(/C=C/c1ccc(F)cc1)=N\Nc1ccccc1` (stereo unspecified), the growth inhibition was 39%.
Turning to `O=C1C(Sc2ccc3ccccc3c2)=C(Sc2ccc3ccccc3c2)C(=O)c2ccccc21`, the growth inhibition is 90% (active).
As to `CC(O)c1cccnc1` (stereo unspecified), the growth inhibition was 47%.
Take `Cc1cccc2nc3nc(Cl)c(Cl)nc3n12`: the growth inhibition was 36%.
With `CSc1cc2c(cc1N)Cc1cc(F)ccc1-2`, the growth inhibition is 84% (active).
On the same count and under the same terms, as for `CC(C)C1=CC23CCC4C(C)(C(=O)O)CCCC4(C)C2CC1c1c(O)ccc(O)c13` (stereo unspecified), the figure is 99% (active); as for `C=CCNC(=S)N/N=C(\CCC)c1ccccn1`, 95% (active); as for `C#CC(C)(C)OC(C)=O`, 4%.
In the case of `Cc1cc(N2C(=O)CSC2=S)c([N+](=O)[O-])cc1C`, the growth inhibition was 99% (active).
On to `Cc1[nH]c(=O)[nH]c(=O)c1CN(C)Cc1cc(Cl)cc(Cl)c1O`, for which the growth inhibition is 46%.
The same measure, in the same setting: as for `CCCCC(CC)C(O)C(=O)O` (stereo unspecified), the figure is 26%; as for `CCOCCOc1ccc(OCCOCC)cc1`, -4%; as for `O=C(O)c1ccc(C(=O)c2ccccc2C(=O)O)cc1`, -1%.
Take `CCCCCCCCCCCCCCNC(=O)CCC(NC(=O)c1ccc(N(C)Cc2cnc3nc(N)nc(N)c3n2)cc1)C(=O)NCCCCCCCCCCCCCC` (stereo unspecified): the growth inhibition is 93% (active).
As to `C=C1C(=O)C23OC2C1CCC(=O)C1(C)CC[C@H](OC(C)=O)C(C)(C)[C@H]1CC3O` (stereo partly specified), the growth inhibition was 27%.
`CCCCCCCCCCC(NC(C)=O)(C(=O)OCC)C(=O)OCC`: the growth inhibition is 98% (active).
Regarding `ClC(Cl)(Cl)/C=C/c1cnc2ccccc2n1`, the growth inhibition is 99% (active).
The same measure, in the same setting: as for `CCc1nc(N)nc(N)c1-c1ccc(N(C)Cc2ccccc2)c([N+](=O)[O-])c1`, the figure is 34%; as for `O=C(COC(=O)C(c1ccccc1)c1ccccc1)c1ccc(Br)cc1`, 62%.
Take `OCCN1COc2cc3c(cc2C1)OCN(CCO)C3`: the growth inhibition was -3%.
